For 10 compounds, Percent Effect results are on record in ChEMBL document CHEMBL3988442, “University of Dundee, Small-Polar-MMV Screening Library” (2021).

What all share (set-up): scale not given: direction of the effect not stated beside the values
Test [1] addresses Protein translocase subunit SecA (Escherichia coli (strain K12)) (UniProt P10408). As to the kind of experiment: Assay to Identify E. coli SecA ATPase Inhibitors. The class given is functional. As to conditions: 30 µM.
Test [2] has as its target T1, Ubiquitin-activating enzyme e1, putative (Leishmania donovani (strain BPK282A1)) (UniProt E9BSI1).
T1 sequence (whole entry): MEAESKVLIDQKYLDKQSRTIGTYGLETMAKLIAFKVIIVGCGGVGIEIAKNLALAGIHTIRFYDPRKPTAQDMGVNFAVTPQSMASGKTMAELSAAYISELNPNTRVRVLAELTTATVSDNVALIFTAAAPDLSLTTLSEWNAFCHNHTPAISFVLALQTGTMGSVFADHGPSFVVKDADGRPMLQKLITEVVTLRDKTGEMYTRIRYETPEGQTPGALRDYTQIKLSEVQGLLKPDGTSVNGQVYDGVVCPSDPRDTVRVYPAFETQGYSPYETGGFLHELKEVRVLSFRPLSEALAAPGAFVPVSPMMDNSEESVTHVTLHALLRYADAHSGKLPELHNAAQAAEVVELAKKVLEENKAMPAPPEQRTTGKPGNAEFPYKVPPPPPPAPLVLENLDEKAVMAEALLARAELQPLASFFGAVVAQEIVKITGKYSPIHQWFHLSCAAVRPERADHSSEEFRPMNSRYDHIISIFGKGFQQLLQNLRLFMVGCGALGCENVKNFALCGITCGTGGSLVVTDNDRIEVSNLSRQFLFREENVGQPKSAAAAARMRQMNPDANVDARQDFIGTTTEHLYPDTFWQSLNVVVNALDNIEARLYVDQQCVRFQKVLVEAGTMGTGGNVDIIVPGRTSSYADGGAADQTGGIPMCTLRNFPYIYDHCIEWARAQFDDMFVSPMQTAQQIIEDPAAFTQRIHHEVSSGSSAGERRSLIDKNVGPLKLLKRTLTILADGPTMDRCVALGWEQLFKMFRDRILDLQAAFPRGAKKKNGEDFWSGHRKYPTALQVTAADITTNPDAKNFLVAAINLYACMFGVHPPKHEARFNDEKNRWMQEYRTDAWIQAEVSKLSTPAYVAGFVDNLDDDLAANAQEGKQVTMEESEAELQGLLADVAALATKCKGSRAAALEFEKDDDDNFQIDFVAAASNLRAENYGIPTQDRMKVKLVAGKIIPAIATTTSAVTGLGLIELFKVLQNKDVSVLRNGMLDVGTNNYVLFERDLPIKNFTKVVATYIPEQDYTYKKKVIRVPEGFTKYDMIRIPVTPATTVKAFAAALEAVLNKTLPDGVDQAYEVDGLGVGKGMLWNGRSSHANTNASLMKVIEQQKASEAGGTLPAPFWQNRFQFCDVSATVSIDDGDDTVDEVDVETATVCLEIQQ
As to the kind of experiment: Leishmania donovani Ubiquitin Activating Enzyme (LdE1). As to conditions: 30 µM. The class given is functional.

In test [3] the target is AMP-activated protein kinase, AMPK (Homo sapiens) (UniProt P54646+O43741+P54619+Q9UGJ0+Q9Y478+Q13131+Q9UGI9). As to the kind of experiment: AMP-dependent Kinase enzyme assay. An in vitro enzyme assay that detects ADP turnover that is directly proportional to AMPK activity. This uses naive AMPK that is activated during the assay with MK-8722. The class given is functional. Conditions: 30 µM.

Test [4] addresses Sialic acid-binding Ig-like lectin 9 (Homo sapiens) (UniProt Q9Y336). As to the kind of experiment: Hs-Siglec9 ALPHAscreen SOP 20170721. As to conditions: 10 µM. On the technique in general: Alpha assays give light when donor and acceptor beads are brought close together.
The subject of another test is Trypanosoma cruzi. As to the kind of experiment: Trypanosoma cruzi phosphomannomutase and mannose-1-phosphate guanylyltransferase assay. As to conditions: 10 µM. The class given is functional.
The target of test [5] is T2, Arginase-2, mitochondrial (Homo sapiens) (UniProt P78540).
T2 sequence (whole entry): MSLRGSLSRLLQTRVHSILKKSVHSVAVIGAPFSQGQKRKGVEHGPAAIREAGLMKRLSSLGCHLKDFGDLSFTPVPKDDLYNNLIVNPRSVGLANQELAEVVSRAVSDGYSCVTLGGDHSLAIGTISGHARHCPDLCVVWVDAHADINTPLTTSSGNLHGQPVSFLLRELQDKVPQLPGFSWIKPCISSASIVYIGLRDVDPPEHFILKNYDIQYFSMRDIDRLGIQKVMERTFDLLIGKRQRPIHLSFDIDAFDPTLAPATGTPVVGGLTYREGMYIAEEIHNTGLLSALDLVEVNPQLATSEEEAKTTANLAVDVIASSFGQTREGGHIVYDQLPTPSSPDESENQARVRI
As to the kind of experiment: in vitro enzyme assay to detect the production of urea directly proportional to the activity of Arginase II. Note: in the data most compounds retested in dose-response had high values. The class given is functional. As to conditions: 33.3 µM.

The target of test [6] is T3, Proteasome subunit beta (Trypanosoma cruzi) (UniProt O96673).
T3 sequence (whole entry): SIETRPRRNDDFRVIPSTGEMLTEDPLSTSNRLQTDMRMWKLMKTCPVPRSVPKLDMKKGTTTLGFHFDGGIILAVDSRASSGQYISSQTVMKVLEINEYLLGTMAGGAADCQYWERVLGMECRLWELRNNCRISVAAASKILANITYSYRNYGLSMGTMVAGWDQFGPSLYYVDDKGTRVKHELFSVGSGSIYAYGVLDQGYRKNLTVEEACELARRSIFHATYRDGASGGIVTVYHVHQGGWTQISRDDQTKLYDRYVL
As to the kind of experiment: Trypanosoma cruzi proteasome chymotrypsin-like activity (TcProtChymo) assay. Note: in the data most compounds retested in dose-response had high values. As to conditions: 9.37 µM. The class given is functional.

A further test is filed under the species Homo sapiens. As to the kind of experiment: To identify inhibition of the IFN signalling (Jak-Stat) pathway via expression of an eGFP reporter gene under the control of an IFN-stimulated response element (ISRE) containing MxA promoter. The class given is functional. As to conditions: 30 µM. In general terms: Reporter assays use an easily measured gene product as a stand-in for the process of interest.

The target of test [7] is T4, Tyrosyl-tRNA synthetase, putative (Trypanosoma cruzi (strain CL Brener)) (UniProt Q4DSP6).
T4 sequence (whole entry): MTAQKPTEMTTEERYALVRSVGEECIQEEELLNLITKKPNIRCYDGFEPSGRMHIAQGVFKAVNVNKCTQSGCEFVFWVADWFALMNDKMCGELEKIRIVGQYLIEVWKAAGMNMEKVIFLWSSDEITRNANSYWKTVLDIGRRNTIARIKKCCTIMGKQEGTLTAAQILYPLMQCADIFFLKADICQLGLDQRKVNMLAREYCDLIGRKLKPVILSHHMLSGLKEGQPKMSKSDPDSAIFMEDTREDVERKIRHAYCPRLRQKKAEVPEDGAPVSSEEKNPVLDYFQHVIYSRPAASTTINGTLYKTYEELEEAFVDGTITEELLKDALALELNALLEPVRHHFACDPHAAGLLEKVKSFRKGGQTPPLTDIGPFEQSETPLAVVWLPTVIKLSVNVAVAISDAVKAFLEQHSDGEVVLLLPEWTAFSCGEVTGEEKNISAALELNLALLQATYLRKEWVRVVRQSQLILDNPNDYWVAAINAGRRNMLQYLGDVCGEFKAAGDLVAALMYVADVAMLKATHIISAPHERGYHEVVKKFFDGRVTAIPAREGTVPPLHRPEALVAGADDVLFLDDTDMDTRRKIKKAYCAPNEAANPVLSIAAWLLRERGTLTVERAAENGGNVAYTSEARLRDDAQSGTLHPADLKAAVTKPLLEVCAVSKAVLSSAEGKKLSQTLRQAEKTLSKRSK
As to the kind of experiment: Trypanosoma cruzi tyrosyl tRNA synthetase (TcYRS) _High Tyrosine SOP. Note: in the data most compounds retested in dose-response had high values. The class given is functional. Conditions: 30 µM.

In test [8] the target is T4, Tyrosyl-tRNA synthetase, putative (Trypanosoma cruzi (strain CL Brener)). As to the kind of experiment: Trypanosoma cruzi tyrosyl tRNA synthetase (TcYRS) SOP. The class given is functional. As to conditions: 30 µM.
Test [9] deals with Chromo domain-containing protein 1 (Saccharomyces cerevisiae (strain ATCC 204508 / S288c) (Baker's yeast)) (UniProt P32657). As to the kind of experiment: ScCHD-1 Enzyme Inhibition Assay. Note: in the data most compounds retested in dose-response had high values. The class given is functional. As to conditions: 30 µM.

Molecules are shown by their SMILES. For some assays here: Measured potencies and affinities stand elsewhere.

Protein translocase subunit SecA (Escherichia coli (strain K12)), sequence (P10408 whole entry): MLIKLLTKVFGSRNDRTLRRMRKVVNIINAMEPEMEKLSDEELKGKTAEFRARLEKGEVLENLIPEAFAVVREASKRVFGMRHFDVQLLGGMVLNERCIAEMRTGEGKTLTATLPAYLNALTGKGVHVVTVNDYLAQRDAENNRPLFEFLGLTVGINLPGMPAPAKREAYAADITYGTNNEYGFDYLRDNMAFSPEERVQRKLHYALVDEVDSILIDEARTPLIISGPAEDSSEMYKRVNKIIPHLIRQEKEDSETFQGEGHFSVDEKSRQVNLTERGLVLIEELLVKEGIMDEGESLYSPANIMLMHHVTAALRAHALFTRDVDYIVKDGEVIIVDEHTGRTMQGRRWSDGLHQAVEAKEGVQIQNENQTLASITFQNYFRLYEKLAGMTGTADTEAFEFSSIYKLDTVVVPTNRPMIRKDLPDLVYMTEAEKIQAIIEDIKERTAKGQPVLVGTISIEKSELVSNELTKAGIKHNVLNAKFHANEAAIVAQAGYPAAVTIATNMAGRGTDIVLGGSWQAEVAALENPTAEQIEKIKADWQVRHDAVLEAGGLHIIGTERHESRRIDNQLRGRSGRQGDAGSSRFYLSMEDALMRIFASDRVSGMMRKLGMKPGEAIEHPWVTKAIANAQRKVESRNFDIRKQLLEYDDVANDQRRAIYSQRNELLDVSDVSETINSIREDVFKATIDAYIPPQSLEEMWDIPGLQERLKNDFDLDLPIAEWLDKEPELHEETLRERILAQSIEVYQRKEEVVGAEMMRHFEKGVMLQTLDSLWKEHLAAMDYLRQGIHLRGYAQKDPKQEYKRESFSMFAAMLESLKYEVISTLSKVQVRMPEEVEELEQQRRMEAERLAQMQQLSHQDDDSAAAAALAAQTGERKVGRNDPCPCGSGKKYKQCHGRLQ
Chromo domain-containing protein 1 (Saccharomyces cerevisiae (strain ATCC 204508 / S288c) (Baker's yeast)), sequence (P32657 whole entry, the tested form may be a part): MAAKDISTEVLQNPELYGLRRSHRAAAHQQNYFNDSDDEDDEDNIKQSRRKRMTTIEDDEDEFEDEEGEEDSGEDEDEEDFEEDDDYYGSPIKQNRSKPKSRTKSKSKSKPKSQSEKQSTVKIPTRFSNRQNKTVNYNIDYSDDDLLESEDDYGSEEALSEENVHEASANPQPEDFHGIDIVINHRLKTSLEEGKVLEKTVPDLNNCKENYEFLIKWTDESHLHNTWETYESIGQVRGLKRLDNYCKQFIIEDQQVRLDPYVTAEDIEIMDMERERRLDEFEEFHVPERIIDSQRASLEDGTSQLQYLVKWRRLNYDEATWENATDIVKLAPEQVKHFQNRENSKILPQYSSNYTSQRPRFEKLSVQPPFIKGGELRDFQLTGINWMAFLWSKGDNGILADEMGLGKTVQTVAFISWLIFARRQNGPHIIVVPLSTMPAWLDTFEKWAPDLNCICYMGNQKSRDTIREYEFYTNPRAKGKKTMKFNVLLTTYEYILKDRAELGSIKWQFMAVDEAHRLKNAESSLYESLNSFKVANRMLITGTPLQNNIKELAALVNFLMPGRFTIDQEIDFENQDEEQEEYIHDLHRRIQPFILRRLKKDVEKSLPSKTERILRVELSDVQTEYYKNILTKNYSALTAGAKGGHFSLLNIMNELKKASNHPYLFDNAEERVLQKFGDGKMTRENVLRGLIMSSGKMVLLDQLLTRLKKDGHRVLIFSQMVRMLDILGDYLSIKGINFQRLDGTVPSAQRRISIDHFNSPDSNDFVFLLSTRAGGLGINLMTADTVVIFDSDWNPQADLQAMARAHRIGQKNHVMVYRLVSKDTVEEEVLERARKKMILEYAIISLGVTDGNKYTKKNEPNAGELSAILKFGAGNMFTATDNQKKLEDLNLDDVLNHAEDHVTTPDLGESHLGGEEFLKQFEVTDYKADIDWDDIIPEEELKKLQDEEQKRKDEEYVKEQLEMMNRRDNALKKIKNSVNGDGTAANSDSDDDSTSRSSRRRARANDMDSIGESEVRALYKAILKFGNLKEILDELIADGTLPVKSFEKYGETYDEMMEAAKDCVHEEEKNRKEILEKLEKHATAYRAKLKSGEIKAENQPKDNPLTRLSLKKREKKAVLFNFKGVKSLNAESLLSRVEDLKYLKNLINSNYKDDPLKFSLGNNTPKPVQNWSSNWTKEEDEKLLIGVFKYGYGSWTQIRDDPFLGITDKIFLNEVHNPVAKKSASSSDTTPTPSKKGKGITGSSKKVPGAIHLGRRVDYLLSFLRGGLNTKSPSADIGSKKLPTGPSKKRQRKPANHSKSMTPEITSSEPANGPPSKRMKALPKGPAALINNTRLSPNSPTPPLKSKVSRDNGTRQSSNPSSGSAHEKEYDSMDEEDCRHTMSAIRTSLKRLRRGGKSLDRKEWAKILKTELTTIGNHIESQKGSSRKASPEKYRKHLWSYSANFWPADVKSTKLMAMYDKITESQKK
Sialic acid-binding Ig-like lectin 9 (Homo sapiens), sequence (Q9Y336 whole entry): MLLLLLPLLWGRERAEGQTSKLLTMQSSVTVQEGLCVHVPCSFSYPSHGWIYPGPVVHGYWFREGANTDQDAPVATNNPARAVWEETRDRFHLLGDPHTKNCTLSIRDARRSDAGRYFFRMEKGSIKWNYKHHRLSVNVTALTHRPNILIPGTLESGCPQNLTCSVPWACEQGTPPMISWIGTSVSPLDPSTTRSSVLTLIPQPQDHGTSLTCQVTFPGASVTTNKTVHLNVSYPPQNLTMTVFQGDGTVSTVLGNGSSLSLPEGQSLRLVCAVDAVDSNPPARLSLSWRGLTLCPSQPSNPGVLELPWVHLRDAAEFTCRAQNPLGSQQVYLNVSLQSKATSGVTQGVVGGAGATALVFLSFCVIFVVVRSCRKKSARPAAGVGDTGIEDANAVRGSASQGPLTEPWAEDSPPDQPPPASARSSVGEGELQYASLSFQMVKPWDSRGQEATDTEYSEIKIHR

Take `Cc1nnc(N2C[C@H](C(=O)NCC3CC3)[C@@H]3CCO[C@@H]3C2)s1`: the Percent Effect in [1] was 0.351%; in [2], 0%; in test [3] it was 3.72%; in [4], 2.6%; with Trypanosoma cruzi, -6.02%; in test [5], -3.23%. Moreover, the Percent Effect is 0.696% in test [6]; 7.74% in the test filed under Homo sapiens; 0% in test [7]; 1.28% in test [8]; -1.37% in test [9].
On to `Cc1csc(CCCNC(=O)[C@H]2CNC[C@@H](C(=O)N3CCCC3)C2)n1`, for which the Percent Effect is -4.06% in test [1]; 8.22% in test [2]; 0.0773% in [3]; 8.38% in [4]; -1.39% in the test with Trypanosoma cruzi; 0.399% in test [5]. Moreover, the Percent Effect is 15.8% in test [6]; -8.49% in the test filed under Homo sapiens; 10.4% in test [7]; 11.1% in test [8]; -1.73% in test [9].
On to `CNC(=O)CS(=O)(=O)C1CCN(S(=O)(=O)C2CC2)CC1`, for which the Percent Effect is -3.71% in test [1]; 0% in test [2]; -0.0113% in [3]; -2.43% in test [4]; 0.979% in the test on Trypanosoma cruzi; 1.36% in test [5]. Besides, the Percent Effect in test [6] is 4.79%; in the test filed under Homo sapiens it was 3.03%; in test [7], 3.23%; in test [8], 5%; in test [9], -0.451%.
`COc1cccc(CNC(=O)CN2CCCCC2Cn2cccn2)c1` (stereo not given): the Percent Effect in [1] is -3.05%; in [2] it was 5.2%; in test [3], 2.66%; in test [4], 13%; with Trypanosoma cruzi, 4.6%; in [5], -0.21%. For the same compound, the Percent Effect was 2.83% in [6]; -17% in the test listed under Homo sapiens; 3.81% in [7]; 11.8% in test [8]; -17.2% in test [9].
Regarding `Brc1cc2c(cc1CN1CCC(N3CCCCC3)CC1)OCCO2`, the Percent Effect in [1] is -3.24%; in [2], -1.39%; in test [3], -9.98%; in [4], -5.8%; with Trypanosoma cruzi it was -0.291%; in test [5], 5.74%. Also, the Percent Effect in [6] is 10.7%; in the test listed under Homo sapiens it was 2.68%; in test [7], 5.26%; in [8], 10.3%; in test [9] it was -2.58%.
For the compound `Cc1ccc(S(=O)(=O)N2CSCC2C(=O)N(C)C2CC2)cc1Cl` (stereo not given), the Percent Effect in test [1] was -5.45%; in test [2], 5.41%; in test [3] it was -2.19%; in test [4], 10.8%; in the test with Trypanosoma cruzi, 6.16%; in [5], 1.74%. The Percent Effect in test [6] was 7.47%; in the test filed under Homo sapiens, 5.7%; in test [7], 0%; in test [8] it was 3.7%; in test [9], -5.33%.
`CCc1nc(CC(=O)N2CCn3c(nnc3C(C)C)C2)cs1`: the Percent Effect in test [1] was -3.31%; in test [2], 0%; in [3], 1.23%; in [4] it was 1.14%; in the test with Trypanosoma cruzi it was 3.95%; in [5], -1.92%. Besides, the Percent Effect in [6] was 3.68%; in the test listed under Homo sapiens, -11.4%; in test [7] it was 2.45%; in test [8], 12.2%; in [9], -11%.
On to `Cc1nc(O)cc(C2CCN(Cc3cccc(F)c3F)C2)n1` (stereo not given), for which the Percent Effect in [1] is -5.61%; in [2] it was 20.3%; in [3], -0.666%; in test [4], -0.896%; in the test with Trypanosoma cruzi it was 1.19%; in [5], -3.94%. For the same compound, the Percent Effect is 9.83% in [6]; 2.45% in the test filed under Homo sapiens; 2.15% in test [7]; 16.9% in test [8]; -14.2% in test [9].
Turning to `O=C1CN(Cc2nnc(-c3ccccc3Br)o2)CCN1`, the Percent Effect in [1] was -1.52%; in [2], 9.72%; in test [3], 0.225%; in [4] it was -0.91%; in the test with Trypanosoma cruzi, 2.43%; in [5] it was 2.65%. The Percent Effect in [6] was 25.1%; in the test listed under Homo sapiens, -21.9%; in test [7], 1.05%; in [8], 7.69%; in test [9], -3.03%.
In the case of `Cc1nnc(NC(=O)NCc2ccc(N3CCN(C)CC3)nc2)s1`, the Percent Effect in test [1] is -5%; in test [2], 15.8%; in test [3], -3.09%; in [4], -1.76%; in the test on Trypanosoma cruzi, -5.32%; in test [5] it was -0.36%. Also, the Percent Effect in test [6] was 13.6%; in the test filed under Homo sapiens, 3.4%; in test [7] it was 5.42%; in test [8], 18.5%; in test [9] it was -9.38%.
